# Results taken from PubChem BioAssay (NCATS).
# Results filed as inconclusive are left out. Entries that show only a call come without a potency. Active and inactive are the calls of the source. Calls come from the whole dose curve; as a rule, active = well fitted curve in the direction sought with a large enough effect; inconclusive = small, poorly fitted or top-dose-only effect, or another doubt; inactive = no such curve, though single readings can be large; an effect the other way counts as inactive or inconclusive.
# What was measured:
# [1] = biological target: Aldehyde dehydrogenase, mitochondrial (Homo sapiens) (UniProt P05091); assay: qHTS for Inhibitors of the Aldehyde Dehydrogenase Family (ALDH2) Primary screen (AID 2061308); note: nearly all actives have a fitted effect of over 55% in size
# [2] = biological target: Retinaldehyde dehydrogenase 3 (Homo sapiens) (UniProt P47895); assay: qHTS for Inhibitors of the Aldehyde Dehydrogenase Family (ALDH1A3) Primary screen (AID 2061315)
Structure (SMILES),Potency [1],Potency [2]
c1c[nH]c(CNc2ncnc3ccc(-c4ccoc4)cc23)n1,inactive,inactive
CC(=O)Nc1sc2cnccc2c1-c1nc2ccccc2s1,inactive,inactive
CCOc1ccc(CCNC(=O)c2cccs2)cc1OCC,inactive,inactive
O=C(Nc1ccccc1)c1cccs1,inactive,inactive
O=C(CSc1nnc(-c2cccc(S(=O)(=O)N3CCCC3)c2)n1-c1ccccc1)Nc1ccc(Cl)cc1,inactive,inactive
COc1ccc2nc(-c3ccccc3OCc3ccccc3)sc2c1,inactive,inactive
O=C(O)C[C@H]1CCC(=O)[C@@H]1C/C=C\CCO,inactive,inactive
CC(C)(C)OC(=O)NCC(=O)NNC(=O)c1cc2ccccc2[nH]1,inactive,inactive
Cc1cc2c(s1)c1cnn(Cc3ccccc3Cl)c(=O)c1n2C,inactive,inactive
N#Cc1ccccc1CCc1nc2ncc(Br)cc2[nH]1,inactive,inactive
S=C(NCCCNc1ccc(Br)cn1)NCCCc1cnc[nH]1,inactive,inactive
c1ccc(CNc2nc(-c3cccs3)nc3ccccc23)cc1,inactive,inactive
FC(F)(F)c1ccccc1-c1nc(NCc2cccc(Cl)c2)c2ccccc2n1,inactive,inactive
CC1CCC2C(C)(C)C(O)CCC2(C)C12Cc1c(O)cc3c(c1O2)C(N)=NC3 (centres undefined),inactive,inactive
CN(C)c1ccc2nc(NC(=S)N3CCN(c4cccc(C(F)(F)F)c4)CC3)sc2c1,inactive,inactive
Cc1cc(N[S+](=O)([O-])c2ccc(NC(=O)Cn3c(=O)oc4ccc(Cl)cc43)cc2)no1,inactive,inactive
Cc1ccc(-c2cc(C(=O)Nc3ccc(S(=O)(=O)N(C)C)cc3)c3ccccc3n2)cc1C,inactive,inactive
COc1cc(OC)cc(C2=Nn3c(nnc3-c3cccc(OC)c3)SC2)c1,inactive,inactive
Cc1ccc(NS(=O)(=O)c2ccc3ccccc3c2)cc1C,inactive,inactive
Cc1nc(CCN(C)c2ncnc3ccc(-c4ccc5c(c4)OCO5)cc23)cs1,inactive,inactive
Cc1ccc(-c2ccc(=O)n(CC(=O)N(C)CCc3ccco3)n2)cc1,inactive,inactive
CC1(C(=O)O)CCCC2(C)C3CCC4CC3(CCC12)CC4(O)CO (centres undefined),inactive,inactive
O=C(NCCCc1ccccc1)C1CCN(c2nc(-c3ccc(Br)cc3)cs2)CC1,inactive,inactive

Structure (SMILES),Potency [1],Potency [2]
NC[C@@H](O)c1ccc(O)c(O)c1,inactive,inactive
CN(CCC1CCCO1)c1ncnc2ccc(-c3ccc4c(c3)OCO4)cc12 (centres undefined),inactive,inactive
C=C1C(=O)O[C@@H]2C[C@@]3(C)CCCC(=C)[C@]3(O)C[C@H]12,inactive,inactive
Cc1cc(C)nc(NC(=S)N2CCN(c3noc4ccccc34)CC2)c1,inactive,inactive
Cc1ccc(-c2nn3c(C)nnc3s2)cc1NC(=O)c1ccc(-c2cccc(Cl)c2)o1,inactive,inactive
Cc1ccc(S(=O)(=O)Nc2ccc(OC(F)(F)F)cc2C(=O)Nc2nc(-c3ccccc3)cs2)cc1,inactive,inactive
CC(C)(C)OC(=O)NCc1nnc(-c2cc3ccccc3[nH]2)o1,inactive,inactive
Cc1cc(N[S+](=O)([O-])c2ccc(NC(=O)Cc3ccc(Cl)nc3)cc2)no1,inactive,inactive
COc1cccc(C(=O)Nc2ccc([S+](=O)([O-])Nc3nccs3)cc2)c1O,inactive,inactive
Fc1ccccc1-c1nnc2n1N=C(c1ccc(OC(F)F)c(OCC3CC3)c1)CS2,inactive,inactive
Cc1cc(C)nc(NC(=S)N2CCN(c3cnc4nccn4c3)CC2)c1,inactive,inactive
O=C(CSc1nnc(-c2cccc(S(=O)(=O)N3CCCC3)c2)n1-c1ccccc1)Nc1ccc(C(=O)O)cc1,inactive,inactive
C[C@@H]1COCCN1c1cc(C2(S(C)(=O)=O)CC2)nc(-c2cccc3[nH]ccc23)n1,inactive,inactive
Cc1cncc(NC(=S)N2CCN(c3cccc(C(F)(F)F)c3)CC2)c1,inactive,inactive
CCCCC(OC(=O)CNC(=O)c1ccccc1)C(=O)Nc1cc(C(F)(F)F)ccc1Cl (centres undefined),inactive,inactive
N#Cc1cc(NC(=O)Nc2nnc(-c3ccncc3)s2)ccc1Br,inactive,inactive
Cc1noc(C)c1-c1ccc2ncnc(NCc3ccc(F)c(F)c3)c2c1,inactive,inactive
O=S(=O)(Nc1nccs1)c1ccc(NCc2cccc(O)c2)cc1,inactive,inactive
CN(C)c1ccc(-c2cc(O)c3ncccc3c2)cc1,inactive,inactive
COc1cc(OC)cc(C2=Nn3c(nnc3-c3ccccc3O)SC2)c1,inactive,inactive
O=C(Nc1ccc(Cl)c(S(=O)(=O)N2CCOCC2)c1)c1ccc(S(=O)(=O)N2CCCCC2)cc1,inactive,inactive
O=C1c2ccccc2C(=O)N1c1cccnc1,inactive,inactive
N#Cc1cc(-c2nc(Nc3ccc(F)c(F)c3)c3ccccc3n2)ccn1,inactive,inactive

Structure (SMILES),Potency [1],Potency [2]
OC[C@H]1O[C@@H](O[C@H]2[C@H](OCCc3ccccc3)O[C@H](CO)[C@@H](O)[C@@H]2O)[C@H](O)[C@@H](O)[C@@H]1O,inactive,inactive
Cc1cc(NC(=O)Nc2cccc(-c3ccncc3)n2)ccc1Br,inactive,inactive
O=C1CCc2cc(S(=O)(=O)Nc3cccc(Oc4ccccc4)c3)ccc2N1,inactive,inactive
C[N+]1(CC2COC(c3ccccc3)(c3ccccc3)O2)CCCCC1 (centres undefined),inactive,inactive
O=C(OCC#CCSc1nnc(-c2cccc3ccccc23)o1)c1ccsc1,inactive,inactive
O=C(CNC(=O)c1ccccc1)OC(C(=O)Nc1cc([N+](=O)[O-])ccc1F)c1ccccc1 (centres undefined),inactive,inactive
Cc1cc(NS(=O)(=O)c2ccc(NC(=O)Cc3ccc(Cl)cc3)cc2)no1,inactive,inactive
N#Cc1ccc(NC(=O)Nc2nnc(-c3ccncc3)s2)cc1,inactive,inactive
FC(F)(F)c1ccccc1-c1nc(NCc2cccc3ccccc23)c2ccccc2n1,inactive,inactive
O=S(=O)(c1ccc2c(c1)OCCO2)N1CCN(S(=O)(=O)c2cc(F)c(Br)cc2F)CC1,inactive,inactive
Oc1cccc2cc(-c3ccccc3)cnc12,inactive,inactive
Fc1cccc(Nc2nc(-c3ccncc3)nc3ccccc23)c1,inactive,inactive
Cc1ccc(-c2cc(C(=O)Nc3ccc(S(C)(=O)=O)cc3)c3ccccc3n2)cc1C,inactive,inactive
Fc1ccccc1-c1ccc(Nc2nc(-c3ccncc3)nc3ccccc23)cc1F,inactive,inactive
CC(C)c1nc2c(cnn2C)c(=O)n1N,inactive,inactive
Cc1nnc(-c2ccccc2)n1CCCn1ccnc1,inactive,inactive
Cc1ccc(NC(=O)CSc2nnc(-c3cccc([S+](=O)([O-])N4CCCC4)c3)n2-c2ccccc2)cc1,inactive,inactive
N#Cc1cccc(-c2ccc(CNc3nc(-c4ccccc4C(F)(F)F)nc4ccccc34)cc2)c1,inactive,inactive
Cc1nc(Nc2nc3ccccc3o2)nc2c1CCCC2,inactive,inactive
O=C(O)c1ccc(O)c2ncc(N3CCCC3)cc12,inactive,inactive
Cc1cc(NS(=O)(=O)c2ccc(NC(=O)Cc3ccc4ccccc4c3)cc2)no1,inactive,inactive
